Source: PubChem
HCV inhibitor: qHTS Assay for Inhibitors of Hepatitis C Virus (HCV); Potency, µM (highest dose often 41.8 µM), without a hit: at the highest dose activity change, negative = inhibition, usual class: inhibitors; 3.4% of 340,000 active; Huh7.5.1 HCVcc-Cre infection, luciferase reporter, 44 h; note: % is set by controls: 0 for no effect and ±100 for the full control effect
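Cells seeded at 1,000/well and cultured 4 h, then compounds added followed by HCVcc-Cre virus (~0.5 moi). After 44 h further culture, luciferase substrate was added, plates held 15 min at room temperature, and luminescence read for 15 sec.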
Pf growth 96h: Primary qHTS for delayed death inhibitors of the malarial parasite plastid, 96 hour incubation; Potency, µM (series often up to 28.7 µM), for the others: at the top dose activity change, negative = inhibition, most hits filed as inhibitors; P. falciparum luciferase reporter growth, 96 h; 6.9% of 320,000 active; AID 504834, 2011; note: % is set by controls: 0 for no effect and ±100 for the full control effect
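Compounds incubated with erythrocytes infected by luciferase-expressing P. falciparum (2% hematocrit, 0.05% parasitemia final) for 96 hours, 37 C in 5% CO2. Growth inhibition scored as decreased luciferase luminescence.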
Pf growth 48h: Primary qHTS for delayed death inhibitors of the malarial parasite plastid, 48 hour incubation; 5.9% of 310,000 active; P. falciparum luciferase growth in erythrocytes, 48 h; Potency, µM (highest dose often 28.7 µM), inactives show at the highest dose activity change, negative = inhibition, actives largely listed as inhibitors; note: % is set by controls: 0 for no effect and ±100 for the full control effect
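Read-out is firefly luciferase luminescence from an integrated reporter in P. falciparum, so falling signal marks reduced parasite growth. Infected erythrocytes were at 2% hematocrit and 0.1% parasitemia (final) in Albumax-supplemented RPMI 1640.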
NS1 inh: qHTS Assay for Inhibitors of Influenza NS1 Protein Function; Potency, µM (doses to about 46.1 µM), without a hit: top-dose activity, positive = more growth; 0.4% of 270,000 active; AID 2326, 2010; calls by dose curve; note: actives are rising curves; nearly all actives have a fitted effect of over 50% in size
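Growth recovery, yeast-based: influenza A NS1 expressed in S. cerevisiae causes slow growth, and suppressors are detected by OD600. The parent strain without NS1 is used as positive control.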
AMA1-RON2 inh: qHTS for Inhibitors of AMA1-RON; Towards Development of Antimalarial Drug Lead: Primary Screen; Plasmodium falciparum AMA1 (3D7) - RON2 peptide interaction; AlphaScreen AMA1-biotinylated RON2 peptide binding; Potency, µM (titrated, usually from 58.2 µM), without a hit: at the highest dose activity change, negative = inhibition, hits mostly inhibitors; 0.2% of 360,000 active; AID 720542, 2013;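 note: 0% = vehicle wells and -100% = peptide control; nearly all actives have a fitted effect of over 45% in size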
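AMA1 (3D7) with his tag at 25 nM final met compounds first, then biotinylated RON2 peptide at 25 nM; detection used donor plus acceptor beads, 10 µg/mL apiece, read by AlphaScreen after 30 min at room temperature.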
SARS PLpro yeast: qHTS of Yeast-based Assay for SARS-CoV PLP. S. cerevisiae expressing SARS-CoV PLpro, growth rescue. Potency, µM (series often up to 32.9 µM), without a hit: at the highest dose activity, positive = growth rescue, actives largely listed as activators. 0.19% of 330,000 active. AID 485353, 2010; calls by dose curve; note: 0% is about no effect; nearly all actives have a fitted effect of over 55% in size
The depositor's hits bear a star; u = inconclusive; x = no result given. In the library only some 12% were active in any assay of this set; here they are far more common. Unless noted, calls come from the whole dose curve; as a rule, active = well fitted curve in the direction sought with a large enough effect; inconclusive = small, poorly fitted or top-dose-only effect, or another doubt; inactive = no such curve, though single readings can be large; an effect the other way counts as inactive or inconclusive. Potency is the fitted concentration of half-maximal effect.

SMILES	HCV inhibitor	Pf growth 96h	Pf growth 48h	NS1 inh	AMA1-RON2 inh	SARS PLpro yeast
Cc1cc2nc3c(=O)[nH]c(=O)nc-3n(CC(O)C(O)C(O)CO)c2cc1C (stereo not given)	x	7.6µM*	13µM*	x	x	x
O=C(NCc1ccco1)c1cc(-c2ccccc2)c(N2CCOCC2)s1	8.9µM*	u	x	-2%	-3%	11%
COc1ccc([N+](=O)[O-])cc1NC(=O)c1cn(-c2ccc(C)c(C)c2)c(=O)c2ccccc12	31%	12µM*	-8%	7%	-3%	13%
COCc1c(C(=O)NC(C)c2ccc(S(N)(=O)=O)cc2)oc2ccccc12 (stereo not given)	3%	4%	11%	8%	-1%	3%
COc1ccc(OC)c2c1sc(=NC(=O)C(C)(C)C)n2C	10µM*	5%	x	-1%	-7%	2%
Cc1ccc(C(=O)O)cc1NC(=O)CSc1ncnc2sc3c(c12)CCC3	3%	13%	-3%	5%	3%	-1%
c1ccc2c(c1)nc(N1CCCCC1)c1ccccc12	u	48%	34%	-39%	24%	-2%
CCOC(=O)c1ccc2ncc(C(=O)OCC)c(NCc3ccco3)c2c1	-13%	1.7µM*	x	-26%	4%	2%
C=CCC(NCc1ccco1)c1ccc(OC)c(OC)c1 (stereo not given)	17%	44%	x	8%	-12%	-3%
COc1ccccc1CNC(=O)c1cc(-c2cccnc2)nc2ccccc12	u	-10%	10µM*	x	1%	-4%
COc1ccc(C)cc1-n1c(N)c(C#N)c(C#N)c1-c1ccc(OC)c(OC)c1OC	-29%	50%	12µM*	-2%	-5%	4%
Cc1oc2c(C)c(O)ccc2c(=O)c1-c1cnn(-c2ccccc2)c1	-18%	-9%	0%	-20%	-10%	-1%
NS(=O)(=O)c1cccc(NC(=O)COC(=O)Cn2cc(C(F)(F)F)ccc2=O)c1	12%	-18%	-22%	x	-6%	-1%
CCOc1ccc(-c2onc(C(F)(F)F)c2-c2cscn2)c(O)c1	10µM*	x	4.7µM*	-6%	-2%	-16%
CCN1CCN(c2ccc(S(=O)(=O)N3CCCCC3)cc2NC(=O)c2ccc(OC(F)F)cc2)CC1	u	u	u	x	-13%	4%
Cc1ccc(-n2cc(CN(C)Cc3ncc[nH]3)c(-c3cccc(C)c3)n2)cc1	u	0%	2.6µM*	-1%	2%	0%
Cc1cccc(-c2cc(C(=O)NCc3ccccn3)c3ccccc3n2)c1	u	u	u	-18%	36%	-8%
COc1ccc(N2C(=O)CSC23C(=O)Nc2ccccc23)cc1OC (stereo not given)	20%	x	-1%	-6%	-14%	-1%
Cn1c(=O)c2c(nc(/C=C/c3cccc(Cl)c3)n2C)n(C)c1=O	0%	x	x	-6%	-4%	x
O=C(c1ccc(Cl)c(S(=O)(=O)NCc2ccco2)c1)N1CCN(c2ccccc2F)CC1	-45%	u	x	1%	-4%	14%
COc1ccc(C(CCNCc2ccc(N(C)C)cc2)c2ccccc2)cc1 (stereo not given)	u	u	15µM*	-4%	20µM*	1%
Clc1ccc(Nc2nnc(Cc3ccncc3)c3ccccc23)cc1	x	6.7µM*	13µM*	x	x	x
